Screening results deposited in PubChem BioAssay by National Center for Advancing Translational Sciences (NCATS).
Nrf2 inh: Nrf2 qHTS screen for inhibitors. A549 ARE-Fluc reporter, luciferase luminescence, 18-24 h. Potency, µM (series often up to 46 µM), inactives show top-dose activity change, negative = inhibition, most hits filed as inhibitors. 360,000 compounds, 2.1% hits. AID 504444, 2011; note: % is set by controls: 0 for no effect and ±100 for the full control effect; nearly all actives have a fitted effect of over 60% in size
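A549 ARE_Fluc cells (5000/well, 5% FBS OPTI-MEM) pre-incubated 2 h, then treated with compounds 18-24 h at 37C/5% CO2 in concentration-response. CellTiter-Fluor viability read first; BugLite luciferase luminescence after 15 min at room temperature gives Nrf2 activity.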
Nrf2 activator: qHTS of Nrf2 Activators; AREc32 ARE-luciferase reporter (MCF7-derived line), luminescence, 24 h; Potency, µM (series often up to 46.1 µM), inactives show at the highest dose activation, most hits filed as activators; 410,000 compounds, 0.31% hits; note: % of control where 0% means no effect; nearly all actives have a fitted effect of over 65% in size
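AREc32 cells carrying an ARE-driven firefly luciferase reporter were seeded at 1000 cells/well in OPTI-MEM with 5% FBS, then exposed to compound for 24 hr at 37 deg C. Luminescence was read with Steady-Glo after 30 min at RT.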
IDH1 R132H inh: qHTS for Inhibitors of mutant isocitrate dehydrogenase 1 (IDH1): qHTS; 390,000 compounds, 0.093% hits; Potency, µM (series often up to 76.6 µM), for the others: at the top dose activity change, negative = inhibition, usual class: inhibitors; IDH1-R132H enzyme, NADPH consumption, diaphorase/resazurin fluorescence; AID 602179, 2012; note: % is set by controls: 0 for no effect and ±100 for the full control effect; nearly all actives have a fitted effect of over 65% in size
Target sequence (O75874 whole entry R132H, stated change not applied): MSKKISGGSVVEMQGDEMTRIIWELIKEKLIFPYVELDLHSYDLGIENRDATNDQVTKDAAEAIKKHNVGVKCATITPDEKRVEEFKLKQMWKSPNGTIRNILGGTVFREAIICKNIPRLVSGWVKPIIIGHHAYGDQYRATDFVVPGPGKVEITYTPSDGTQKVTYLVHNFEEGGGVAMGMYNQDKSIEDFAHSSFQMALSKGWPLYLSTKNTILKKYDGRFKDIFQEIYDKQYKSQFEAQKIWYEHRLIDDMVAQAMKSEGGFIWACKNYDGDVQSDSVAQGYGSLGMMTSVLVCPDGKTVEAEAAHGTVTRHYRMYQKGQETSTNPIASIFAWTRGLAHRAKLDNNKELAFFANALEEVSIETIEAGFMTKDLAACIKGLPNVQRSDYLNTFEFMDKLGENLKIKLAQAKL
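IDH1-R132H (0.5 ug/mL) preincubated 30 min with compound, then NADPH (0.016 mM) and alpha-KG (2 mM) added; 80 min at RT, pH 7.5. Remaining NADPH coupled via diaphorase/resazurin to fluorescence (540/590 nm); concentration-response curves normalized to no-enzyme control.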
A549 tox: Nrf2 qHTS screen for inhibitors: counterscreen for cytotoxicity. A549 ARE-Fluc cells, CellTiter-Fluor viability, 18-24 h. Potency, µM (top dose mostly 46 µM), without a hit: top-dose activity change, negative = cytotoxicity, actives largely listed as inhibitors. 390,000 compounds, 0.16% hits; note: % is set by controls: 0 for no effect and ±100 for the full control effect
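A549 ARE-Fluc cells in 5% FBS OPTI-MEM, 5000 cells/well, rested 2 h then exposed to compounds in concentration-response for 18-24 h at 37 °C. Viability by CellTiter-Fluor fluorescence (Ex 405/Em 525) after 30 min; luciferase luminescence (BugLite, 15 min, RT) read afterwards.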
ELG1 DNA repair: qHTS screen for small molecules that inhibit ELG1-dependent DNA repair in human embryonic kidney (HEK293T) cells expressing luciferase-tagged ELG1 | HEK293T ELG1-luciferase reporter, luminescence, 16 h; DNA damage induced by 5-fluorouridine | Potency, µM (highest dose often 46.1 µM), inactives show at the highest dose activity change, negative = inhibition, usual class: inhibitors | 330,000 compounds, 2.3% hits; note: % is set by controls: 0 for no effect and ±100 for the full control effect; nearly all actives have a fitted effect of over 55% in size
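DMSO vehicle served as the neutral condition. Each well held 2,000 cells given 5-fluorouridine plus compound; after 16 hr at 37 °C/5% CO2, ONE-Glo was added and luciferase measured 30 min later.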
* marks the source's active call; other numbers are inactive results; [ ] = dose if it differs, or a comment. Compounds with a hit are over-represented: about 3.8% of the library has one in this group of screens. Calls come from the whole dose curve; as a rule, active = well fitted curve in the direction sought with a large enough effect; inconclusive = small, poorly fitted or top-dose-only effect, or another doubt; inactive = no such curve, though single readings can be large; an effect the other way counts as inactive or inconclusive. Potency is the fitted concentration of half-maximal effect.

How did O=C(N/N=C/c1cccc(OC(=O)c2cccc(Br)c2)c1)c1ccncc1 do in these assays?
Nrf2 inh: 4%; Nrf2 activator: 5%; IDH1 R132H inh: 5%; A549 tox: -1%; ELG1 DNA repair: -3%

Results for CN(C)S(=O)(=O)c1cccc(COc2ncnc3c(Cl)cc(Cl)cc23)c1 ?
Nrf2 inh: inconclusive; Nrf2 activator: 0%; IDH1 R132H inh: -7%; A549 tox: 2%; ELG1 DNA repair: 18µM*

What do the screens show for `CC(NC(=O)c1ccc2c(c1)N(Cc1ccc(Cl)cc1)C(=O)c1ccccc1S2=O)c1ccccc1` (stereo not drawn)?
Nrf2 inh: -5%; Nrf2 activator: 0%; IDH1 R132H inh: 1%; A549 tox: -6%

What do the screens show for `CCOc1cccc(C2C=C(c3ccc4c(c3)OCO4)NC(c3cccc(Br)c3)N2)c1O` (stereo not drawn)?
Nrf2 inh: -18%; A549 tox: 1%

What do the screens show for `O=C(/C=C/c1cn(-c2ccccc2)nc1-c1ccc2c(c1)OCCO2)NCCO`?
Nrf2 inh: 20%; Nrf2 activator: 2%; IDH1 R132H inh: 9%; A549 tox: -3%; ELG1 DNA repair: inconclusive

Results for COc1ccc(C)cc1NC(=O)c1sc2ncn(CC(=O)N3CCCCC3)c(=O)c2c1C ?
Nrf2 inh: -1%; Nrf2 activator: -1%; IDH1 R132H inh: 0%; A549 tox: 2%; ELG1 DNA repair: -1%

Results for N#CCSc1nc(-c2ccccc2)nc2ccccc12 ?
Nrf2 inh: -29%; Nrf2 activator: 0%[9.22 µM]; IDH1 R132H inh: -2%; A549 tox: 1%; ELG1 DNA repair: inconclusive

How did Cc1nc2ccccc2c2oc(C(=O)N3CCC(C)CC3)cc12 do in these assays?
Nrf2 inh: 4%; Nrf2 activator: -1%; IDH1 R132H inh: -3%; A549 tox: -4%; ELG1 DNA repair: inconclusive

How did COc1ccc(/C=N/NC(=O)c2ccc3ccccc3c2)cc1OS(=O)(=O)c1ccc(NC(C)=O)cc1 do in these assays?
Nrf2 inh: 12µM*; Nrf2 activator: 0%; IDH1 R132H inh: 5%; A549 tox: -28%; ELG1 DNA repair: inconclusive

Results for CCCC(=O)NC(c1ccc(Cl)cc1Cl)c1ccc2cccnc2c1O (stereo not drawn) ?
Nrf2 inh: 23µM*; Nrf2 activator: -1%; IDH1 R132H inh: -2%; A549 tox: -18%; ELG1 DNA repair: inconclusive

How did COc1ccc(Cc2noc(CN3CCCC(C(=O)c4cccs4)C3)n2)cc1OC (stereo not drawn) do in these assays?
Nrf2 inh: -14%; Nrf2 activator: 0%; IDH1 R132H inh: 13%; A549 tox: 0%; ELG1 DNA repair: 18µM*

How did Clc1cc(Cl)cc(Nc2ncnc(-n3cccc3)n2)c1 do in these assays?
Nrf2 inh: -11%; Nrf2 activator: 2µM*; IDH1 R132H inh: 6%; A549 tox: 2%; ELG1 DNA repair: -18%

Results for CCN(CC(=O)Nc1c(C(=O)OC)[nH]c2ccc(Cl)cc12)c1ccc2c(c1)OCO2 ?
Nrf2 inh: inconclusive; Nrf2 activator: 6%; IDH1 R132H inh: 0%; A549 tox: -20%; ELG1 DNA repair: 23µM*

How did CCOc1cc(C(=O)Nc2ccc3oc(-c4ccc(F)cc4Cl)nc3c2)cc(OCC)c1OCC do in these assays?
Nrf2 inh: inconclusive; Nrf2 activator: 3%; A549 tox: 2%

What do the screens show for `O=C(c1ccccc1)C(Nc1cccc([N+](=O)[O-])c1)c1ccccc1` (stereo not drawn)?
Nrf2 inh: -19%; Nrf2 activator: inconclusive; IDH1 R132H inh: -4%; A549 tox: -1%

How did CCOc1ccc(NC(=O)CN(C)C(=O)C2CC(=O)N(CCc3ccccc3)C2)cc1OCC (stereo not drawn) do in these assays?
Nrf2 inh: 10%; Nrf2 activator: 1%; IDH1 R132H inh: -1%; A549 tox: -6%; ELG1 DNA repair: -3%

How did COC(=O)c1ccccc1NC(=S)N(Cc1ccc2c(c1)OCO2)Cc1cc2cc(C)ccc2[nH]c1=O do in these assays?
Nrf2 inh: -22%; Nrf2 activator: -1%; IDH1 R132H inh: 2%; A549 tox: -11%; ELG1 DNA repair: 6.5µM*
